In PubChem BioAssay (Tox21) one finds Potency and max response data, which are given here for 12 compounds.

“And” between values parts separate entries of the source, which are not always exact repeats. Identical values can stand only once. Unmarked numbers belong to inactive results. Records with an inconclusive call do not appear. The source made the active and inactive calls. Calls follow the shape of the dose curve; as a rule, active = well fitted curve in the direction sought with a large enough effect in the repeat runs; inconclusive = weak or mixed curves; inactive = no such curve, though single readings can be large; an effect the other way counts as inactive or inconclusive.

Experiment [1] can be described thus: A CellTox Green Cytotoxicity Assay to monitor cytotoxicity in HEK293 cells - 40 hour (AID 1224871). Also: nearly all actives have a fitted effect of over 45% in size. Also: potency is read from the fitted curve at half-maximal effect. The essentials:
(§1)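 Fluorescence intensity, read at 0, 8, 16, 24, 32 and 40 h of compound treatment, reflected dye binding to DNA of dead HEK293 cells; compounds (23 nL, DMSO) were added 5 h after plating cells with reagent.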

Experiment [2] can be described thus: qHTS RealTime-Glo MT Cell Viability Assay in HEK293 cells - 16 hour (AID 1224872). Also: nearly all actives have a fitted effect of over 50% in size. Also: potency is read from the fitted curve at half-maximal effect. An outline of the steps: (§2)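 Assay medium contained NanoLuc luciferase plus cell-permeant prosubstrate, added with HEK293 cells at 600 cells/well. After 5 h at 37 C/5% CO2 compounds were added; plates stayed at 37 C for 40 h with serial luminescence reads.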
In general terms: In qHTS, concentration-response curves come from the screen itself.

Experiment [3] can be described thus: qHTS RealTime-Glo MT Cell Viability Assay in HepG2 cells - 8 hour (AID 1224873). Also: nearly all actives have a fitted effect of over 55% in size. An outline of the steps: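 Real-time viability: cells seeded at 600 per well together with NanoLuc and cell-permeant prosubstrate, compounds added after 5 h incubation. Luminescence tracked at 0, 8, 16, 24, 32 and 40 h of exposure.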
Experiment [4] in a line: qHTS RealTime-Glo MT Cell Viability Assay in HEK293 cells - 40 hour (AID 1224874). Also: nearly all actives have a fitted effect of over 50% in size. Also: potency is read from the fitted curve at half-maximal effect. Particulars: RealTime-Glo luminescence; max response: active compounds read low. An outline of the steps: (§3)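 Viable HEK293 cells reduce a cell-permeant prosubstrate; the product diffuses out and is consumed by NanoLuc in the medium to give light. Compounds went in after a 5 h incubation and plates were read over the treatment course.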

Experiment [5] can be described thus: A CellTox Green Cytotoxicity Assay to monitor cytotoxicity in HEK293 cells - 24 hour (AID 1224875). Also: nearly all actives have a fitted effect of over 45% in size. Also: potency is read from the fitted curve at half-maximal effect. The essentials: as §1
The nature of experiment [6]: A CellTox Green Cytotoxicity Assay to monitor cytotoxicity in HepG2 cells - 16 hour (AID 1224876). Also: nearly all actives have a fitted effect of over 45% in size. Also: potency is read from the fitted curve at half-maximal effect. The essentials: (§4)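 Using 1536-well format, dye-containing HepG2 suspension was seeded, allowed 5 h at 37 C/5% CO2, dosed by pintool with compounds, positive and negative controls, and imaged for fluorescence across 40 h.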
Experiment [7] can be described thus: qHTS RealTime-Glo MT Cell Viability Assay in HepG2 cells - 32 hour (AID 1224877). Also: nearly all actives have a fitted effect of over 55% in size. An outline of the steps: (§5)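 qHTS, HepG2, 600 cells/well, RealTime-Glo (NanoLuc + prosubstrate) added with cells; 5 h preincubation; DMSO compound addition; 37 C; luminescence at 0/8/16/24/32/40 h.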
The nature of experiment [8]: A CellTox Green Cytotoxicity Assay to monitor cytotoxicity in HepG2 cells - 24 hour (AID 1224878). Also: nearly all actives have a fitted effect of over 45% in size. Also: potency is read from the fitted curve at half-maximal effect. An outline of the steps: as §4
Experiment [9] in a line: A CellTox Green Cytotoxicity Assay to monitor cytotoxicity in HepG2 cells - 40 hour (AID 1224879). Also: nearly all actives have a fitted effect of over 40% in size. Also: potency is read from the fitted curve at half-maximal effect. An outline of the steps:
as §4

Experiment [10] in a line: qHTS RealTime-Glo MT Cell Viability Assay in HEK293 cells - 0 hour (AID 1224880). An outline of the steps: as §3
A short description of experiment [11]: A CellTox Green Cytotoxicity Assay to monitor cytotoxicity in HEK293 cells - 32 hour (AID 1224881). Also: nearly all actives have a fitted effect of over 40% in size. Also: potency is read from the fitted curve at half-maximal effect. The essentials:
as §1

Experiment [12] can be described thus: A CellTox Green Cytotoxicity Assay to monitor cytotoxicity in HepG2 cells - 0 hour (AID 1224882). Also: nearly all actives have a fitted effect of over 35% in size. Also: potency is read from the fitted curve at half-maximal effect. The essentials: as §4
Experiment [13] in a line: A CellTox Green Cytotoxicity Assay to monitor cytotoxicity in HepG2 cells - 32 hour (AID 1224883). Also: nearly all actives have a fitted effect of over 50% in size. Also: potency is read from the fitted curve at half-maximal effect. An outline of the steps:
as §4

The nature of experiment [14]: A CellTox Green Cytotoxicity Assay to monitor cytotoxicity in HEK293 cells - 8 hour (AID 1224884). Also: nearly all actives have a fitted effect of over 35% in size. Also: potency is read from the fitted curve at half-maximal effect. An outline of the steps: as §1
Experiment [15] in a line: qHTS RealTime-Glo MT Cell Viability Assay in HepG2 cells - 16 hour (AID 1224885). Also: nearly all actives have a fitted effect of over 50% in size. The essentials: as §5
Experiment [16] in a line: qHTS RealTime-Glo MT Cell Viability Assay in HEK293 cells - 24 hour (AID 1224886). Also: nearly all actives have a fitted effect of over 50% in size. Also: potency is read from the fitted curve at half-maximal effect. An outline of the steps:
as §2

Experiment [17] in a line: qHTS RealTime-Glo MT Cell Viability Assay in HEK293 cells - 8 hour (AID 1224887). An outline of the steps:
as §3

A short description of experiment [18]: A CellTox Green Cytotoxicity Assay to monitor cytotoxicity in HEK293 cells - 16 hour (AID 1224888). Also: nearly all actives have a fitted effect of over 35% in size. Also: potency is read from the fitted curve at half-maximal effect. The essentials:
as §1

The nature of experiment [19]: qHTS RealTime-Glo MT Cell Viability Assay in HepG2 cells - 0 hour (AID 1224889). Also: nearly all actives have a fitted effect of over 50% in size. An outline of the steps: as §5
Experiment [20] in a line: A CellTox Green Cytotoxicity Assay to monitor cytotoxicity in HepG2 cells - 8 hour (AID 1224890). Also: nearly all actives have a fitted effect of over 45% in size. Also: potency is read from the fitted curve at half-maximal effect. The essentials: as §4
% is scaled to controls: 0 for no effect and ±100 for the full control effect.

`O=C1CCCCCCCCCCCCCCCO1`: the Potency in experiment [1] was 24.5 µM (active); in experiment [5] it was 24.5 µM (active); in [6], 43.6 µM (active); in experiment [8], 43.6 µM (active); in experiment [9], 43.6 µM (active); in [11], 24.5 µM (active). For the same compound, the Potency in experiment [12] was 38.9 µM (active); in experiment [13], 43.6 µM (active); in experiment [14], 43.6 µM (active); in [18], 24.5 µM (active); in experiment [20] it was 43.6 µM (active). The Potency result in experiment [2], in experiment [3], in experiment [7], in experiment [10], in experiment [15] and in experiment [16] was “inactive” throughout. In addition, the Potency result in experiment [17] and in [19] was “inactive” each time. Besides, the max response in experiment [4] was 4%.

As to `C=CC(C)(CCC=C(C)C)OC=O` (stereo not given), the Potency entry in experiment [1], in experiment [2], in experiment [3], in experiment [5], in experiment [6] and in [7] was “inactive” in each case. For the same compound, the Potency result in experiment [8], in experiment [9], in experiment [10], in [11], in experiment [12] and in experiment [13] was “inactive” each time. The Potency result in [14], in [15], in experiment [16], in experiment [17], in [18] and in experiment [19] was “inactive” each time. The Potency result in experiment [20] was “inactive”. The max response in experiment [4] was 5.29%.

With `CC(CCc1ccccc1)NCC(O)c1ccc(O)c(C(N)=O)c1` (stereo not given), the Potency entry in experiment [1], in experiment [2], in experiment [3], in experiment [5], in experiment [6] and in experiment [7] was “inactive” each time. For the same compound, the Potency entry in [8], in experiment [9], in experiment [10], in experiment [11], in [12] and in [13] was “inactive” each time. Besides, the Potency result in experiment [14], in experiment [15], in experiment [16], in experiment [17], in experiment [18] and in experiment [19] was “inactive” each time. Further, the Potency entry in experiment [20] was “inactive”. Besides, in [4], the max response is 0.74%.

Take `c1cnccn1`: the Potency entry in experiment [1], in experiment [2], in experiment [3], in experiment [5], in experiment [6] and in experiment [7] was “inactive” in each case. In addition, the Potency result in [8], in [9], in experiment [10], in [11], in experiment [12] and in experiment [13] was “inactive” each time. The Potency entry in experiment [14], in experiment [15], in experiment [16], in [17], in experiment [18] and in experiment [19] was “inactive” in each case. In addition, in [20], the Potency result was “inactive”. For the same compound, in [4], the max response was 2.57%.

In the case of `CN(C)Cc1cc(C(C)(C)C)c(O)c(C(C)(C)C)c1`, the Potency result in [1], in [2], in [3], in [5], in experiment [6] and in [7] was “inactive” each time. For the same compound, the Potency result in [8], in experiment [9], in [10], in [11], in experiment [12] and in experiment [13] was “inactive” throughout. Moreover, the Potency result in experiment [14], in [15], in experiment [16], in experiment [17], in [18] and in experiment [19] was “inactive” in each case. Further, in experiment [20], the Potency result was “inactive”. Besides, in [4], the max response is -1.74%.

Regarding `C=C(CC)C(=O)c1ccc(OCC(=O)O)c(Cl)c1Cl`, the Potency entry in experiment [1], in [2], in experiment [3], in [5], in experiment [6] and in experiment [7] was “inactive” throughout. Also, the Potency entry in experiment [8], in experiment [9], in experiment [10], in [11], in experiment [12] and in [13] was “inactive” throughout. Moreover, the Potency entry in [14], in [15], in experiment [16], in experiment [17], in [18] and in experiment [19] was “inactive” throughout. Further, the Potency entry in experiment [20] was “inactive”. The max response in [4] is -6.17% and 15.5%.

Regarding `NC(=O)c1cccc([N+](=O)[O-])c1`, the Potency entry in experiment [1], in experiment [2], in [3], in experiment [5], in [6] and in experiment [7] was “inactive” throughout. In addition, the Potency entry in experiment [8], in [9], in experiment [10], in experiment [11], in experiment [12] and in experiment [13] was “inactive” throughout. Further, the Potency result in experiment [14], in experiment [15], in [16], in experiment [17], in experiment [18] and in [19] was “inactive” in each case. For the same compound, the Potency entry in experiment [20] was “inactive”. In addition, the max response in [4] is -0.169%.

Consider `Cc1c(C)c2c(c(C)c1OC(=O)c1cccnc1)CC[C@@](C)(CCC[C@H](C)CCC[C@H](C)CCCC(C)C)O2`, for which the Potency entry in [1], in experiment [2], in [3], in experiment [5], in [6] and in [7] was “inactive” each time. For the same compound, the Potency result in experiment [8], in experiment [9], in experiment [10], in experiment [11], in [12] and in experiment [13] was “inactive” in each case. For the same compound, the Potency entry in experiment [14], in [15], in [16], in [17], in experiment [18] and in [19] was “inactive” throughout. Further, in [20], the Potency entry is “inactive”. The max response in experiment [4] is -1.07%.

Regarding `Cc1cccc(C)c1NC(=O)c1ccc(N)cc1`, the Potency result in experiment [1], in experiment [2], in experiment [3], in experiment [5], in experiment [6] and in experiment [7] was “inactive” each time. Besides, the Potency result in experiment [8], in experiment [9], in [10], in experiment [11], in [12] and in [13] was “inactive” each time. Besides, the Potency result in experiment [14], in experiment [15], in experiment [16], in experiment [17], in [18] and in [19] was “inactive” each time. Besides, in experiment [20], the Potency result is “inactive”. For the same compound, the max response in [4] was -2.12%.

Take `COc1cc(C)ccc1O`: the Potency entry in experiment [1], in experiment [2], in experiment [3], in experiment [5], in experiment [6] and in [7] was “inactive” in each case. In addition, the Potency result in experiment [8], in [9], in [10], in [11], in experiment [12] and in experiment [13] was “inactive” each time. The Potency result in experiment [14], in experiment [15], in [16], in [17], in experiment [18] and in [19] was “inactive” throughout. In addition, the Potency result in experiment [20] was “inactive”. Moreover, in [4], the max response was 3.04%.

Turning to `COC(C)=O`, the Potency entry in [1], in experiment [2], in [3], in [5], in experiment [6] and in experiment [7] was “inactive” in each case. The Potency result in experiment [8], in experiment [9], in [10], in experiment [11], in experiment [12] and in [13] was “inactive” each time. Besides, the Potency result in [14], in [15], in [16], in experiment [17], in [18] and in experiment [19] was “inactive” each time. Further, the Potency result in experiment [20] is “inactive”. Besides, in [4], the max response was -13.9%.

Turning to `Oc1ccccc1O`, the Potency entry in experiment [1], in experiment [3], in [5], in experiment [6], in [7] and in experiment [8] was “inactive” each time. Further, the Potency entry in experiment [9], in experiment [10], in [11], in experiment [12], in experiment [13] and in experiment [14] was “inactive” throughout. Further, the Potency entry in experiment [15], in [17], in experiment [18], in [19] and in [20] was “inactive” throughout. The Potency in experiment [2] was 55.6 µM (active) and 49 µM (active); in [4], 35.1 µM (active) and 24.5 µM (active); in experiment [16], 49.6 µM (active) and 24.5 µM (active).
